Assay outcomes deposited in PubChem BioAssay by National Center for Advancing Translational Sciences (NCATS).
The full list was thinned out, with hits kept by preference.
Cruzain inh Det: qHTS Assay for Promiscuous and Specific Inhibitors of Cruzain (with detergent); Potency, µM, without a hit: max response, negative = inhibition, usual class: inhibitors; Cruzipain (Trypanosoma cruzi), P25779; purified cruzain, Z-FR-AMC fluorescence, 0.01% Triton; AID 1478, 2009; actives 0.43% (n = 200,000);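 also: plate controls were neutral wells for no effect and buffer without enzyme for full effect; nearly all actives have a fitted effect of over 40% in size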
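Detergent-containing run (0.01% Triton X-100) in acetate buffer pH 5.5 with 5 mM DTT: enzyme at 1.5 nM final, 15 min compound preincubation at room temperature, then 2 uM Z-FR-AMC substrate. Activity taken as 60 s fluorescence increase at 360/450 nm.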
Cruzain noTriton: qHTS Assay for Promiscuous and Specific Inhibitors of Cruzain (without detergent) | Potency, µM, inactives show max response, negative = inhibition, usual class: inhibitors | AID 1476, 2009 | purified cruzain, Z-FR-AMC fluorescence, no detergent | actives 2.3% (n = 200,000) | Cruzipain (Trypanosoma cruzi), P25779;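 also: plate controls were enzyme without inhibitor for no effect and buffer without enzyme for full effect; nearly all actives have a fitted effect of over 40% in size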
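Detergent-free condition (0.00005% Triton X-100) in acetate buffer pH 5.5 with DTT. 1.5 nM enzyme and compound were pre-mixed 15 min, then 2 uM Z-FR-AMC substrate added; reaction progress from fluorescence change between first and third reads (60 s).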
FBPA Giardia inh: qHTS Assay for Inhibitors of Fructose-1,6-bisphosphate Aldolase from Giardia Lamblia; A8B2U2; purified Giardia FBPA; Potency, µM (titrated, usually from 59.6 µM), without a hit: at the top dose activity, negative = inhibition, most hits filed as inhibitors; actives 0.71% (n = 290,000); AID 2451, 2010; also: nearly all actives have a fitted effect of over 55% in size
Target sequence (A8B2U2 whole entry, looked up): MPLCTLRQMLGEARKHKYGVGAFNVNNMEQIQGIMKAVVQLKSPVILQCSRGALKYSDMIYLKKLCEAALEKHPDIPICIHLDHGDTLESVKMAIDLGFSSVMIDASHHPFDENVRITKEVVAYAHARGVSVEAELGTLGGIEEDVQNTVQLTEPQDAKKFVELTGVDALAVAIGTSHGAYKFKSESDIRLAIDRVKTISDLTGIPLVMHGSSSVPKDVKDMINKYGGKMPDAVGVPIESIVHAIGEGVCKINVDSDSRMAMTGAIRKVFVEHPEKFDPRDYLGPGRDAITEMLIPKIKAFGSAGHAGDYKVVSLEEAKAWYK
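40 nM FBPA preincubated 10 min at RT with compound (up to 57.5 uM final), then substrate plus GAPDH/TPI/NAD/arsenate coupling and diaphorase/resazurin added. Fluorescence read after 20 min at RT, 525/598 nm.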
Active calls of the source: *; [ ] = another dose, or the depositor's remark. Calls follow the shape of the dose curve; as a rule, active = well fitted curve in the direction sought with a large enough effect; inconclusive = small, poorly fitted or top-dose-only effect, or another doubt; inactive = no such curve, though single readings can be large; an effect the other way counts as inactive or inconclusive. Unless noted, % is scaled to controls: 0 for no effect and ±100 for the full control effect; potency is read from the fitted curve at half-maximal effect.

CC(C)Oc1ccc(CNC(=O)Nc2ccc3c(c2)N(C)C(=O)c2ccccc2S3)cc1 was read as Cruzain inh Det 1% and Cruzain noTriton 14%.
For O=C(N/N=C/c1cccnc1)/C(=C\c1cccs1)NC(=O)c1ccccc1 the results were Cruzain inh Det -12%, Cruzain noTriton -7% and FBPA Giardia inh 9%.
Screening CCN(CC)c1ccc(/C=C2\NC(=O)NC2=O)cc1 returned Cruzain inh Det -6%, Cruzain noTriton -9% and FBPA Giardia inh -9%.
`CCOC(=O)C(C#N)=C1CCN(Cc2ccccc2)CC1` gave FBPA Giardia inh -28%.
`O=C(c1ccc2nc(-c3ccco3)c(-c3ccco3)nc2c1)N1CCN(c2ncccn2)CC1` gave Cruzain inh Det 25µM* and Cruzain noTriton inconclusive.
For COC(=O)[C@H](Cc1ccccc1)NC(=O)[C@@H](C)CO the results were FBPA Giardia inh -1%[12.9 µM].
For Cc1ccc(OCCn2cc(/C=C3\C(=O)NN(c4ccccc4)C3=O)c3ccccc32)cc1 the results were Cruzain inh Det -7%, Cruzain noTriton 10µM* and FBPA Giardia inh -17%.
`COc1cc(NC(=O)COC(=O)CNC(=O)c2cc(C)cc(C)c2)c(C)cc1[N+](=O)[O-]` gave Cruzain inh Det inconclusive, Cruzain noTriton -20% and FBPA Giardia inh -1%.
`CCOC(=O)c1cnc(N2CCN(c3ccc(C)cc3C)CC2)c2ccccc12` gave Cruzain inh Det 1% and Cruzain noTriton 3%.
COc1ccc(-c2cnnc(N/N=C/c3ccc(OC)c(OC)c3)n2)cc1 was read as Cruzain inh Det -9%, Cruzain noTriton 5% and FBPA Giardia inh 26%.
For Cc1cc(C)c2c(SCc3ccc(Cl)cc3Cl)nc(N)nc2n1 the results were Cruzain inh Det 5% and Cruzain noTriton -8%.
For Cc1noc(C)c1-c1ccc2ncnc(NCc3ccc(C(F)(F)F)cc3)c2c1 the results were FBPA Giardia inh -3%.
Cc1ccc(O)c(C(=O)c2cc(C(=O)NCCC(C)C)c(=O)n(CCC(C)C)c2)c1 was read as FBPA Giardia inh -9%.
Screening Cc1cccc(N2CSC3=C(C#N)C(c4ccc(C)o4)CC(=O)N3C2)c1 (stereo not given) returned Cruzain inh Det inconclusive, Cruzain noTriton -2% and FBPA Giardia inh inconclusive.
Screening O=C(COc1cccc(Cl)c1)Nc1nc(-c2ccc(S(=O)(=O)N3CCOCC3)cc2)cs1 returned Cruzain inh Det 1%, Cruzain noTriton 13µM* and FBPA Giardia inh -1%.
`CC(C)=CCC/C(C)=C/CO/N=C1/[C@H]2O[C@@H]2[C@@H](O)[C@H]2[C@H]1CCn1c(=O)n(Cc3cc4c(cc3Cl)OCO4)c(=O)n12` gave FBPA Giardia inh 3%[12.9 µM].
CCc1ccc(NCCC(=O)c2ccc(Br)cc2)cc1 was read as Cruzain inh Det -5%, Cruzain noTriton 1% and FBPA Giardia inh 1%.
Screening O=C(CSc1ncc(-c2ccccc2)[nH]1)Nc1cccc(Br)c1 returned Cruzain inh Det -12% and Cruzain noTriton 7%.
S=C1N[C@H](c2ccccc2)N[C@H](c2ccccc2)S1 was read as Cruzain inh Det -5% and Cruzain noTriton -10%.
`COc1ccc(-c2cc3nc(-c4ccccc4)cc(N4CCC5(CC4)OCCO5)n3n2)cc1` gave Cruzain inh Det 22µM*, Cruzain noTriton inconclusive and FBPA Giardia inh -3%.
For COc1cccc(NC(=O)CN2C(=O)CC(c3ccco3)Sc3ccccc32)c1 (stereo not given) the results were Cruzain inh Det -6% and Cruzain noTriton 0%.
`Cc1ccc(O)c(C2=Nc3ccccc3N=C(c3ccc([N+](=O)[O-])cc3)C2)c1` gave Cruzain inh Det -8%, Cruzain noTriton 20µM* and FBPA Giardia inh 2%.
O=C(CSc1nnc2c(n1)[nH]c1ccccc12)OCc1ccccc1 was read as Cruzain inh Det -3%, Cruzain noTriton 25µM* and FBPA Giardia inh 0%.
`CCc1c(C)c2cc(Cl)c(O)c(CN3CCCC3)c2oc1=O` gave FBPA Giardia inh 2%.
For CCOCCSc1nc2c(c(-c3cccs3)c1C#N)CC/C2=C/c1cccs1 the results were Cruzain inh Det -5%, Cruzain noTriton 16µM* and FBPA Giardia inh -7%.
Screening CCOC(=O)C(C(=O)OCC)N(Cc1cc(OC)ccc1OC)C(=O)C1CC(CO[Si](C)(C)C(C)(C)C)=CN1C(=O)OC(C)(C)C (stereo not given) returned FBPA Giardia inh -2%.
For CCOc1ccccc1NC(=O)C1CCN(S(=O)(=O)c2c(C)noc2C)CC1 the results were Cruzain inh Det 3%, Cruzain noTriton -4% and FBPA Giardia inh -2%.
